These results are taken from PubChem BioAssay AID1259311 (ICCB-Longwood Screening Facility, Harvard Medical School, 2017).

Several values for one entry are separate records, joined by “and”; a condition that tells them apart may be missing. Equal entries are not always repeated. Out of some 330,000 compounds screened, about 1,100 (0.33%) were called active. The full list was thinned out, with actives kept by preference. Unmarked numbers belong to inactive results. Rule as the data show it: active = inhibition above about 85%; inactive = the rest.

The nature of this test: growth inhibition of S. aureus RN4220, primary screen, OD600 (AID 1259311).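 Also: plate controls were untreated cells for no effect and reference antibiotic for full effect.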 Particulars: OD600, 16 h, stronger effect = higher value.
By inhibition is commonly meant the drop in the measured response relative to a control, in per cent. Take `Cc1cccc(NC(=S)Nc2ccc(Cl)c(Cl)c2)c1`: the inhibition is 98.8% (active).
The figure for `CC1CN(C(C)CO)C(=O)c2cccc(NC(=O)Nc3ccc(C(F)(F)F)cc3)c2OC1CN(C)C` (stereo unspecified) is 0.322%; for `COc1ccc(CN2CCC(=O)N(C(CO)c3ccccc3)CC2)cc1OC` (stereo unspecified) it is -2.15%; for `COC(=O)[C@]1(CC(C)C)NC(c2ccc(-c3ccc(F)cc3)c(OC)c2)C2C(=O)N(C)C(=O)C21` (stereo partly specified) it is -2.27%.
The figure for `CN1CCN(N=Cc2nc(-c3ccccc3Cl)n3ccccc23)CC1` is 7.72%; for `N#CC(=NNc1ccc(Cl)cc1)C(=O)c1ccccc1` it is 100% (active); for `O=C1C(=O)N(CC2COc3ccccc3O2)c2ccccc21` (stereo unspecified) it is 5.32%.
Consider `CCOC(=O)C=c1sc(=C(C#N)C(=O)OCC)n(-c2ccccc2)c1=O`, for which the inhibition was -0.54%.
With `Cc1nc2cc(NC(=O)Nc3cccc(F)c3)ccc2n1C`, the inhibition is 2.6%.
The same measure for `COc1ccc(-c2csc3ncnc(N4CCN(S(=O)(=O)c5cccc(F)c5)CC4)c23)cc1`: 2.78%; for `O=c1c2ccccc2nc(/C=C/c2ccc(F)cc2)n1-c1ccccc1O`: 97.2% (active).
The same measure for `C=CCn1c(CNc2ccccc2)nnc1SCC(=O)NN=Cc1ccccc1O`: 1.54%.
Take `COc1ccccc1C=NNC(=O)CO`: the inhibition was 5.18%.
The figure for `CC(C)CC(NC(=O)c1[nH]cnc1C(=O)NC(C)C(=O)OC(C)(C)C)C(=O)OC(C)(C)C` (stereo unspecified) is 4.67%; for `CCOC(=O)C1=C(c2ccc(OC)cc2)C(=O)c2ccccc2C1=O` it is 96.9% (active).
The same measure for `Cc1[nH]c2ccccc2c1C=NNC(=O)CNC(=O)c1cccs1`: 2.5%; for `COC(=O)Cc1ccc(OCC(=O)NC2CCCC2)cc1`: 2.26%; for `NC1=NCC(Cc2ccc(O)cc2)N1CC1CCCCC1` (stereo unspecified): 4.08% and -3.38%.
Take `CC(C)(C)NC(=O)C=NO`: the inhibition was 6.33%.
Take `COc1cccc(NC(=S)N(Cc2ccc(C)cc2)Cc2ccccn2)c1`: the inhibition was 2.66%.
Take `COc1cccc(-c2nnc(NC(=O)c3ccc(S(=O)(=O)N(CC(C)C)CC(C)C)cc3)o2)c1`: the inhibition is 99.9% (active).
The same measure for `CC(=NNc1cc(C)nc(NCc2ccccc2)n1)c1ccc([N+](=O)[O-])cc1`: -7.45%; for `COc1ccc(-c2nnc(NC(=O)CS(=O)(=O)c3ccc(Cl)cc3)o2)c(OC)c1`: 3.79%.
Consider `CCCc1ccc(OCC(=O)NNC(=S)NC(=O)c2ccco2)cc1`, for which the inhibition is 102% (active).
The same measure for `Cc1c(O)ccc(C(Cc2ccc3ccccc3n2)=NN)c1O`: 4.37%; for `CCOc1ccc(Br)cc1C(=O)NN=Cc1c[nH]c2ccccc12`: -6.23%.
As for `C[C@]12CCC(O)CC1CCC1C2CC[C@]2(C)C(O)CCC12` (stereo partly specified), the inhibition is 7.5%.
The figure for `CC(=NNC(=O)CNc1ccccc1)c1ccccc1` is 0.316%; for `S=c1[nH]nc(-c2cccc(Cl)c2)n1N=Cc1ccc(-c2ccccc2Br)o1` it is 10.7%.
The same measure for `CCOc1cccc(-c2c(C(=O)NN=Cc3ccc(C)o3)nnn2-c2nonc2N)c1`: 4.52%; for `COc1ccc(/C=C/C(=O)c2cc(Br)ccc(=O)c2O)cc1`: 94.3% (active).
The figure for `COc1ccc(NC(=O)ON=Cc2ccc(Br)cc2)cc1` is 5.53%.
Turning to `COc1ccccc1NC(=S)N1CCN(c2ccc(F)cc2)CC1`, the inhibition is 3.36%.
The same measure for `CCOCC(=O)Nc1ncc(S(=O)(=O)c2ccc([N+](=O)[O-])cc2)s1`: 90.6% (active); for `CC(N)=C(C#N)C(=O)CSc1ccccc1F`: 5.44%; for `CCCCCCCCCCCCn1ccc(=N)cc1`: 101% (active).
Consider `Cc1cc(NC(=O)COc2ccc([N+](=O)[O-])cc2)no1`, for which the inhibition was -0.977%.
The same measure for `COc1ccc2c(c1)SC(C)CC2=O` (stereo unspecified): -12.2%.
The same measure for `Cc1nnc(SCc2cc(=O)[nH]c(N3CCN(Cc4ccccc4)CC3)n2)s1`: 1.62%; for `Cc1ccc(N2C(=O)C3N=NN(CC(=O)N4N=C(c5cccc6ccccc56)CC4c4ccccc4)C3C2=O)cc1` (stereo unspecified): 1.33%; for `Cc1ccc(C=NNC(=O)Cc2cccn2C)cc1`: 1.44%.
The figure for `O=C(CCl)N(Cc1cccc([N+](=O)[O-])c1)c1cccc(Cl)c1` is 94.9% (active); for `Cc1ccsc1C(=O)OCC(=O)c1cc(C)n(CC2CCCO2)c1C` (stereo unspecified) it is 2.84%; for `CC(C)(C)OC(=O)NC(Cc1ccccc1)C(=O)NC(CO)C(O)C1CC1C(=O)NC1CC1` (stereo unspecified) it is 2.57%.
As to `COc1ccc(C(C)=NNC(=O)C(NC(=O)c2ccccc2)c2n[nH]c(=O)c3ccccc23)c(OC)c1` (stereo unspecified), the inhibition was 1.72%.
The figure for `CCN1CC2C3C(=O)N(C)C(=O)C3[C@](Cc3ccccc3)(C1=O)N2C(=O)c1ccccc1` (stereo partly specified) is 1.95%; for `O=S(=O)(NN=Cc1cccc(F)c1)c1ccccc1` it is 29.9%.
The figure for `COc1cccc(C=NNC(=O)CSCC(=O)Nc2ccccc2)c1O` is 3.38%; for `CCCCCN1CC(O)=C(c2ccccc2)C1=N` it is 7.74%.
With `CCCCCCCCn1c2c(c(=N)c3c1CCC3)CCCC2`, the inhibition was 100% (active).
Turning to `S=c1[nH]nc(COc2ccccc2)n1N=C/C=C/c1ccccc1`, the inhibition is 7.1%.
The same measure for `O=C(CC(=O)NN=Cc1ccc(Cl)cc1Cl)NCc1ccccc1`: 3.6%; for `O=C(Nc1ncc([N+](=O)[O-])s1)C1COc2ccccc2O1` (stereo unspecified): 92.1% (active); for `O=C(CN1C(=O)C(=Cc2ccc(C(F)(F)F)cc2)Sc2ccccc21)NCc1ccco1`: 2.46%.
The figure for `Cc1cccc(NC(=S)NN=C(c2ccccc2)C(C)C)c1` is -4.52%; for `Cc1ccc(C=NNC(=O)CSc2nc3ccccc3n2C)s1` it is 0.496%; for `COc1ccc(CN2CCC(=O)N(C(CO)CC(C)C)CC2)cc1` (stereo unspecified) it is 3.45%.
The figure for `Cn1c(SCC(=O)NN=Cc2ccc([N+](=O)[O-])s2)nnc1-c1ccccc1` is 94.9% (active); for `CC1CN(C(=S)Nc2ccccc2F)CC(C)O1` (stereo unspecified) it is -2.44%.
`C#C[C@]1(O)CCC2C3CCC4=Cc5nc6nc7ccccc7n6cc5C[C@]4(C)C3CC[C@@]21C` (stereo partly specified): the inhibition is -13.8%.
With `O=S(=O)(NCc1ccccn1)c1ccc(Br)s1`, the inhibition was 8.79%.
The same measure for `Cc1[nH]n(-c2cccc(Cl)c2)c(=O)c1-c1ccc(Cl)cc1`: 106% (active).
The figure for `Cc1ccc(C=NNC(=O)c2ccco2)cc1` is -0.191%; for `COc1cc(C(=O)NN=Cc2cn(Cc3cccc(F)c3)c3ccccc23)ccc1O` it is -2.54%.
The same measure for `Cc1cccc(OCC(=O)NN=Cc2ccc(N(C)C)cc2)c1`: 6.39%; for `Cc1ccc(O)c(C(=O)C=Cc2ccc3c(c2)OCCO3)c1`: -1.13%.
For the molecule `CC(=O)OC1CC[C@@]2(C)C(CCC3C4CCC(C(C)O)[C@@]4(C)CC(=O)C32)C1` (stereo partly specified), the inhibition was 3.21%.
The same measure for `O=C(/C=C/c1ccc([N+](=O)[O-])o1)NNC(=O)c1ccc(F)cc1`: 99.6% (active); for `N#Cc1ccc(CSc2ncccn2)cc1`: 3.27%; for `CCOC1OC(C(=O)N2CCCCCCC2)=CC(c2ccc(C(F)(F)F)cc2)C1CCCO` (stereo unspecified): 7.41% and 6.78%.
The same measure for `CCCn1c(=O)c(C(=O)Nc2cc(C)ccn2)c(O)c2ccccc21`: 8.88%.
As for `COc1ccccc1NC(=O)c1ccc2nc(N3C(=O)CCC3=O)sc2c1`, the inhibition is 2.05%.
On to `CC(=NNC(=O)CNS(=O)(=O)c1ccc(C)cc1)c1cccc([N+](=O)[O-])c1`, for which the inhibition was -3.24%.
The same measure for `Oc1ccccc1C1=NN(c2ccccc2)C(c2ccccc2)C1` (stereo unspecified): 94% (active); for `O=C(NN=Cc1ccccc1)c1ccc(CN2C(=O)c3cccc4cccc2c34)cc1`: 0.745%; for `CNC(=S)NN=C(C)c1ccc(C(C)(C)C)cc1`: 0.974%.
The figure for `O=C(NN=Cc1c[nH]c2ccccc12)c1[nH]c2ccc(Br)cc2c1-c1ccccc1` is 86.5% (active).
The same measure for `COC(=O)C1(C)NC(c2ccc(C)cc2)C2C(=O)N(c3ccc(F)cc3)C(=O)C21` (stereo unspecified): -0.392%; for `COc1ccc(C2CC(=O)C=C(c3ccc(C)cc3)C2)cc1` (stereo unspecified): 5.1%; for `COc1ccc(C2C=CCN(C(=O)Nc3ccccc3-c3ccccc3)CC(=O)N2Cc2ccc(F)cc2)cc1` (stereo unspecified): 4.3%.
In the case of `COc1c(N2CCN(C(=S)Nc3ccccc3F)C(C)C2)c(F)cc2c(=O)c(C(=O)O)cn(C3CC3)c12` (stereo unspecified), the inhibition is 99.8% (active).
The same measure for `CC(NC(=O)c1nc[nH]c1C(=O)N(C)Cc1ccccc1)C(=O)OC(C)(C)C` (stereo unspecified): 2.94%.
Turning to `O=C(CN1CCSCC1)NN=Cc1ccc(F)cc1F`, the inhibition was 6.36%.
The figure for `COc1ccc(C(=O)Nc2cccc(/C=C(/CCC(=O)O)c3nc4ccccc4s3)c2)cc1` is 19.7%; for `Cc1c(CN2CCC(CO)(CCOc3ccccc3)CC2)[nH]c2ccc(Cl)cc12` it is 97.5% (active).
The same measure for `COc1cc(C=NNC(=O)c2cccc([N+](=O)[O-])c2)ccc1O`: -1.37%; for `CN(C)C=Nc1sc2c(c1C#N)CC(C)(C)NC2(C)C`: 2.77%; for `O=C(NN=Cc1cc(Cl)cc([N+](=O)[O-])c1O)c1cccc(S(=O)(=O)N2CCOCC2)c1`: 5.65%.
The same measure for `O=C(NN=Cc1cc([N+](=O)[O-])ccc1O)C12CC3CC(CC(C3)C1)C2`: 63.4%.
As for `CCCOc1ccc(C=NNC(=O)CSCc2ccc([N+](=O)[O-])cc2)cc1OCC`, the inhibition is 3.47%.
The same measure for `CCc1ccc(NC(=O)c2ccc(Cn3cc([N+](=O)[O-])cn3)cc2)cc1`: 18.3%.
